# Source: PubChem BioAssay (National Center for Advancing Translational Sciences (NCATS))
# In the library only some 19% were active in any assay of this set; here they are far more common.
# DT40 TDP1 no CPT – qHTS for Inhibitors of human tyrosyl-DNA phosphodiesterase 1 (TDP1): qHTS in cells in absence of CPT; DT40 Tdp1-/- hTDP1 cells, no CPT, ATP luminescence, 48 h; AID 686978, 2013; 15% of 420,000 active; Potency, µM (top dose mostly 46.2 µM), without a hit: at the top dose activity change, negative = growth inhibition, actives largely listed as inhibitors; further: potency means the concentration at half of the fitted maximal effect; nearly all actives have a fitted effect of over 55% in size
#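 Camptothecin absent (DMSO only). Human TDP1-complemented DT40 knockout cells, 400 cells/well, 37 °C for minimum 48 hr; ATP measured via CellTiter-Glo, 30 min dark incubation, luminescence.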
# TDP1 cell CPT – qHTS for Inhibitors of human tyrosyl-DNA phosphodiesterase 1 (TDP1): qHTS in cells in presence of CPT | Potency, µM (highest dose often 46.2 µM), inactives show at the top dose activity change, negative = growth inhibition, actives largely listed as inhibitors | 12% of 420,000 active | chicken DT40 Tdp1-/-;hTDP1 cells + 20 nM CPT, ATP luminescence, 48 h; further: potency means the concentration at half of the fitted maximal effect; nearly all actives have a fitted effect of over 55% in size
#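 Chicken DT40 Tdp1-/- cells stably complemented with human TDP1 were seeded at 400 cells/well in medium containing 20 nM camptothecin, exposed to pin-transferred compounds, and grown at 37 °C for at least 48 hr. Viability was read as ATP luminescence.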
# HT1080 IDH1KD tx – qHTS for induction of synthetic lethality in tumor cells producing 2HG: qHTS for the HT-1080-IDH1KD cell line; Potency, µM (top dose mostly 46.1 µM), for the others: at the highest dose activity, negative = toxicity, most hits filed as cytotoxic; HT-1080 IDH1 knockdown viability, ATP luminescence, 48 h; 2% of 360,000 active;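 further: potency means the concentration at half of the fitted maximal effect; 0% = DMSO wells and -100% = cell-free medium wells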
#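 IDH1KD HT-1080 cells, 750/well, RPMI + 5% FBS; compound pinned after 2 h settling; 48 h, 37 °C; CellTiter-Glo luminescence; % activity normalised to DMSO and no-cell wells; curves fitted, classed by r2 and efficacy.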
# HT1080-NT tox – qHTS for induction of synthetic lethality in tumor cells producing 2HG: qHTS for the HT-1080-NT fibrosarcoma cell line; HT-1080-NT fibrosarcoma viability, CellTiter-Glo ATP luminescence, 48 h; Potency, µM (highest dose often 46.1 µM), for the others: top-dose activity, negative = less viability, hits mostly cytotoxic; 1.6% of 360,000 active; AID 686970, 2013;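 further: NT is the 2HG producing partner of a matched IDH1 knockdown line; potency means the concentration at half of the fitted maximal effect; 0% = DMSO-treated cells and -100% = media-only wells without cells; nearly all actives have a fitted effect of over 55% in size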
#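 Viability by CellTiter-Glo luminescence after 48 h compound exposure at 37C of HT-1080-NT cells (750/well, RPMI, 5% FBS). % activity scaled between DMSO wells and medium-only wells, then curve-fitted and categorized by curve class.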
# ELG1 DNA repair – qHTS screen for small molecules that inhibit ELG1-dependent DNA repair in human embryonic kidney (HEK293T) cells expressing luciferase-tagged ELG1; HEK293T ELG1-luciferase reporter, luminescence, 16 h; DNA damage induced by 5-fluorouridine; Potency, µM (doses to about 46.1 µM), for inactives: at the highest dose activity change, negative = inhibition, hits mostly inhibitors; 2.3% of 330,000 active; further: potency means the concentration at half of the fitted maximal effect; nearly all actives have a fitted effect of over 55% in size
#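 Reporter activity after DNA damage by 5-fluorouridine is monitored. Compound-treated cells incubate 16 hr at 37 °C, then ONE-Glo is added for 30 min before luminescence reading.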
# IL-1B inflam inh – qHTS for Inhibitors of Inflammasome Signaling: IL-1-beta AlphaLISA Primary Screen | THP-1 LPS/ATP IL-1B secretion, AlphaLISA, 16 h; active compounds read low | activity change, % at 57.5 µM | 4.7% of 360,000 active; in the data active means activity change below about -50%; inconclusive means mostly about -30% to -49%
#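 THP-1 cells pretreated 1 hr with compounds (up to 57.5 uM final), then stimulated with LPS (250 ng/mL final) plus ATP (1.25 mM final); secreted IL-1B measured by AlphaLISA after 16 hr, decreased signal indicating inhibition.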
# Numbers without * were called inactive; i = inactive; ? = inconclusive; nt = no result given. Unless noted, the call rests on the fitted dose curve; in most records, active means well fitted curve in the direction sought with a large enough effect; inconclusive means small, poorly fitted or top-dose-only effect, or another doubt; inactive means no such curve, though single readings can be large; an effect the other way counts as inactive or inconclusive. Unless noted, on the % scale 0 is the no-effect control and ±100 the full control effect.
SMILES,DT40 TDP1 no CPT,TDP1 cell CPT,HT1080 IDH1KD tx,HT1080-NT tox,ELG1 DNA repair,IL-1B inflam inh
Cc1noc(-c2ccc(N3CCCCC3)c([N+](=O)[O-])c2)n1,-27.1%,?,nt,nt,nt,nt
O=C(C#Cc1ccccc1)c1ccc([N+](=O)[O-])cc1,0.92µM*,0.651µM*,?,?,-6.9%,-96.6*
CC(=O)/C(=C/c1ccccc1)C(=O)Nc1ccccc1C,4.61µM*,?,?,?,19.3%,-104.3*
CCOc1ccc(C2CC(=O)Nc3c2c(=O)nc(SCc2ccccc2C)n3C)cc1OC (centres undefined),5.8µM*,9.2µM*,nt,nt,nt,nt
CC(C)NC(=O)Nc1cccc2c1O[C@H](CN(C)S(=O)(=O)c1ccc(F)cc1)[C@@H](C)CN([C@H](C)CO)C2=O,-28.2%,16.4µM*,2.0%,0.9%,-2.8%,-4.6
O=S(=O)(Nc1ccccc1N1CCCCC1)c1ccc(Cl)s1,8.2µM*,10.3µM*,-1.5%,-11.1%,1.5%,35.1
Cc1ccc(C)c(-n2cc(CNC(C)Cn3cncn3)c(-c3ccccc3)n2)c1 (centres undefined),?,?,-13.8%,1.3%,?,-17.6
O=C(N/N=C/c1cccc2cccnc12)c1ccccc1O,4.11µM*,5.17µM*,?,?,?,227.7
CCOC(=O)c1c(C)[nH]c(C)c1C(=O)COC(=O)c1ccc(OC)cc1,-15.7%,-15.2%,-11.0%,0.0%,?,-5.9
COc1ccc(CNC(=O)Cn2nc(C(F)(F)F)c(Br)c2C)cc1,?,-18.6%,-2.9%,-1.4%,-6.6%,10.0
CC1(c2cccc(Br)c2)NC(=O)N(CC(=O)NC2CCCCC2)C1=O (centres undefined),0.1%,-0.7%,-1.3%,-0.9%,8.3%,13.9
CC(NC(=O)c1ccccc1)C(=O)OCn1nnc2ccccc2c1=O (centres undefined),14.9%,25.9µM*,-1.7%,-3.6%,16.4%,-5.4
CCOC(=O)/C(C#N)=N\Nc1cc(Cl)ccc1OC,?,1.4%,7.1%,9.5%,0.0%,2.0
O=S(=O)(c1ccc(Br)cc1)N1CCN(c2ccccc2)CC1,-2.1%,12.7%,0.7%,14.5%,-18.0%,7.9
Cc1ccc(C)c(Oc2coc3cc(OC(=O)c4cccs4)ccc3c2=O)c1,?,29.1µM*,17.9%,0.8%,nt,29.5
CCOc1ccc(C(=O)Nc2ccc3nc(SCC(=O)N(C)c4ccccc4)sc3c2)cc1,3.66µM*,2.06µM*,nt,nt,nt,nt
COc1ccc([N+](=O)[O-])cc1NC(=O)COC(=O)c1ccc(O)cc1,0.8%,7.5%,4.4%,7.7%,-6.6%,30.8
O=C(c1ccc(-c2ccccc2)cc1)c1ccc([N+](=O)[O-])cc1,nt,nt,nt,nt,14.2%,nt
CCOCCCNC(=O)C(=O)Nc1c2c(nn1-c1ccccc1)CSC2,-18.8%,-21.1%,nt,nt,nt,nt
CCn1cc(C2N3CC4(CC)CN2CC(CC)(C3)C4=O)c2ccccc21 (centres undefined),18.4µM*,?,nt,nt,nt,nt
Cc1ccc(C(=O)NC(=S)Nc2ccccc2N2CCCC2)cc1[N+](=O)[O-],18.4µM*,16.4µM*,-25.4%,-18.2%,-13.2%,-18.6
COC(=O)C1=C(C(=O)OC)[C@@H]2N(Cc3ccccc3)c3ccccc3[C@@]23C[C@@H](C(=O)OC)N(C(=O)c2cccs2)C3=N1,?,20.6µM*,?,?,0.5%,45.2
CN(c1ccc(OCC(=O)N2CCN(c3ccc(F)cc3)CC2)cc1)S(=O)(=O)c1cccs1,25.9µM*,?,-24.9%,-15.5%,?,-20.9
CCSc1nnc(NC(=O)c2cccc(OCc3c(C)noc3C)c2)s1,-9.2%,-18.6%,-10.8%,-0.5%,?,-22.3
CC(=O)Nc1ccc(NC(=S)NC(=O)c2ccc(-c3ccccc3)cc2)cc1,-6.0%,-3.3%,-3.8%,?,nt,6.1
SMILES,DT40 TDP1 no CPT,TDP1 cell CPT,HT1080 IDH1KD tx,HT1080-NT tox,ELG1 DNA repair,IL-1B inflam inh
CC(C)C(=O)Nc1c(C(=O)N2CCN(c3ccccc3F)CC2)oc2ccccc12,11.6µM*,10.3µM*,nt,nt,nt,nt
COc1ccc2nc(NC(=O)CSc3ccccc3)sc2c1,?,?,-0.9%,9.8%,?,-10.0
O=C(NCCN1CCN(C(=O)C(c2ccccc2)c2ccccc2)CC1)C(=O)Nc1ccccc1,-29.0%,?,-7.9%,-10.8%,-2.5%,-0.7
COc1cc(NC(=O)CN2CCCCC2)c(C)cc1[N+](=O)[O-],3.1%,8.6%,18.7%,15.0%,?,6.2
COc1ccc(OCC(=O)C2CC2)c(C#N)c1,-12.5%,-7.2%,-3.9%,-1.7%,?,2.0
CC(C)N1CCC(C)(C(=O)Nc2cc(-c3ccccc3)nn2C)C1 (centres undefined),-9.2%,-19.3%,4.5%,8.3%,nt,-1.6
COc1ccccc1N1CCN(C(=O)c2cccc(N3C(=O)C4C5C=CC(C5)C4C3=O)c2)CC1 (centres undefined),?,?,6.1%,4.0%,-1.5%,15.8
Cc1ccccc1CNC(=O)CN(c1cccc([N+](=O)[O-])c1)S(C)(=O)=O,-28.6%,-22.0%,-1.3%,-2.0%,-9.5%,11.2
COc1ccc(CNc2cccc3[nH]c(C(F)(F)F)nc23)cc1,?,?,?,?,?,-70.9*
O=C(N/N=C/c1ccc([N+](=O)[O-])cc1)c1ccc(COc2ccccc2-c2ccccc2)cc1,13µM*,?,6.3%,-6.0%,-6.2%,0.0
Cc1ccc(NC(=O)CCS(=O)(=O)c2ccccc2)cc1S(=O)(=O)N1CCCCCC1,?,?,-12.8%,-18.9%,?,-3.2
Cc1cc(Cl)ccc1OCC(=O)Nc1c(C(=O)c2ccccc2)oc2ccccc12,6.8%,0.4%,nt,nt,nt,nt
CCOc1ccc(Br)cc1S(=O)(=O)Nc1cccc(S(=O)(=O)N2CCOCC2)c1,-12.2%,-17.0%,-6.0%,2.4%,nt,32.8
Cc1csc(SCC(=O)Nc2sc3c(c2C#N)CCC3)n1,?,?,-23.7%,-2.8%,1.0%,7.8
